Sampled rows, rich in hits. Any-hit rate of the full collection: about 12%.
Sm TGR inh: qHTS Assay for the Inhibitors of Schistosoma Mansoni Peroxiredoxins | Schistosoma mansoni thioredoxin glutathione reductase (TGR), Q962Y6 | purified TGR, DTNB reduction, TNB absorbance 405 nm | Potency, µM (doses to about 114 µM), for the others: top-dose activity change, negative = inhibition, usual class: inhibitors | hit rate 3% among 360,000; active means well fitted inhibition curve with a large enough effect; inconclusive means small, poorly fitted or top-dose-only effect; inactive means no such curve, though single readings can be large or run the other way; further: potency means the concentration at half of the fitted maximal effect; on the % scale 0 is the no-effect control and ±100 the full control effect; nearly all actives have a fitted effect of over 60% in size
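Kinetic colorimetric format: TGR-catalysed, NADPH-driven DTNB reduction monitored via TNB absorbance. Enzyme dispensed at 20 nM; compound exposure 15 min at room temperature before reaction start.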
Shiga inhibitor: A qHTS for Small Molecule Inhibitors of Shiga Toxin; Vero cells, Shiga toxin protein synthesis inhibition reporter; inhibition, % at 38.7 µM; hit rate 9.2% among 290,000; AID 2315, 2010; in the data active means inhibition mostly above about 28%, no sharp cut-off; inactive means mostly below about 43%; further: 0% is about no effect
Cycloheximide cs: Cycloheximide Counterscreen for Small Molecule Inhibitors of Shiga Toxin; hit rate 12% among 300,000; cell reporter, cycloheximide protein synthesis inhibition counterscreen; max response, %; in the data active means max response mostly above about 13%, no sharp cut-off; inactive means mostly below about 14%; further: read at 38.3 µM for the half of the compounds with a filed dose; 0% is about no effect
FMDV inh: High Throughput Screening for Foot and Mouth Disease Virus Antivirals | FMDV antiviral cell-based qHTS | Potency, µM (titrated, usually from 57.9 µM), inactives show at the top dose activity change, negative = inhibition, usual class: inhibitors | hit rate 1.2% among 410,000 | AID 1159524, 2015; calls by dose curve; tested in HEK293T cells; further: read-out not given here; potency means the concentration at half of the fitted maximal effect; on the % scale 0 is the no-effect control and ±100 the full control effect; nearly all actives have a fitted effect of over 45% in size
* hit, by the source's call; ? = inconclusive; / = not tested or not shown; + = active, no number; [ ] = remark or other dose.

SMILES | Sm TGR inh | Shiga inhibitor | Cycloheximide cs | FMDV inh
CCN(CC)c1ccc2cc(C=O)c(=O)oc2c1 | ? | 41 | 24* | 7%
COc1ccc(/C=C2\C(=O)ON=C2c2ccccc2)cc1OC | ? | 45 | -3 | ?
COc1ccccc1Nc1ccc([N+](=O)[O-])cn1 | 8% | 15 | 21* | 17%
COc1ccc(NC(=O)c2c(N)c(C(=O)c3ccc(OC)cc3)n3ccccc23)cc1 | -3% | / | / | -11%
COc1ccc(/C(C)=N/Nc2nc3ccccc3n3cnnc23)cc1OC | -14% | 40* | 19* | -13%
NC(=O)C1CCCN1C(=O)C(Cc1cnc[nH]1)NC(=O)C1CCC(=O)N1 (stereo not given) | / | 11 | -2 | /
Cc1cc(C(=O)COC(=O)c2ccco2)c(C)n1Cc1ccco1 | -20% | -12 | -2 | 8.9µM*
Cc1cc(Br)ccc1OCC(=O)NNC(=O)Cc1ccccc1 | -1% | -3 | -2 | 4%
Cc1nc2ccc(NS(=O)(=O)c3ccccc3Cl)cc2s1 | 1% | / | / | 21%
C/C=C\C=C\C(=O)N1CC2(CC(c3cccc(NC(=O)CC)c3)=NO2)C[C@H]1C(N)=O (stereo not given in full) | 2.5µM* | -10 | -2 | -1%
COc1ccccc1CNc1ccc(C(=O)O)cc1 | 0% | -8 | -1 | 14%
CCOC(=O)C1=C(CN2CCN(c3cc(C)ccc3C)CC2)NC(=O)NC1c1ccccc1 (stereo not given) | -1% | / | / | -26%
CCCCN(Cc1cc2ccccc2[nH]c1=O)C(=O)c1cccc(Cl)c1 | 10% | / | / | ?
O=C(OCc1ccccc1)N1CCc2ccccc21 | 5% | 82* | 43* | 9%
Nc1ccc(O)c(-c2nc3ccccc3s2)c1 | -12% | 45* | 47* | 35%
CN1CCN(NC(=O)c2cc(-c3ccc(Br)s3)nc3ccccc23)CC1 | -23% | -10 | -2 | 0%
Cc1oc(C)c2c(=O)ccc3c(c12)OC(N)=C(C#N)C3c1ccccc1 (stereo not given) | 28µM* | -6 | -3 | ?
CC(C)OC(=O)Nc1ccc2c(c1)N(C(=O)N1CCN(C)CC1)c1ccccc1CC2 | 1% | 16 | 30* | 24%
Cc1cc2ncn(C(=O)N3CCCCCC3)c2cc1C | ? | + | 19* | 54%
CCc1nnc(NC(=S)Nc2ccccc2)s1 | -35% | 99* | 45* | 67%
CNC(=O)c1[nH]cnc1C(=O)Nc1ccc(Cl)cc1 | -2% | 40 | 28* | 24%
O=C(COC(=O)c1ccccc1NC(=O)C1CC1)c1ccc2c(c1)OCCO2 | 1% | 75* | 54* | /
COCCCN1CN=C(NS(=O)(=O)c2ccc(NC(C)=O)cc2)NC1 | 2% | / | / | 2%
Cc1c(C2=CCN(S(=O)(=O)c3ccc(Cl)cc3)CC2)c2ccccc2n1CC(=O)N1CCCC1 | -10% | / | / | ?
O=C(Nc1ccc(Br)cc1F)c1ccc2nc(CCc3ccccc3)oc2c1 | -8% | / | / | 11%
SMILES | Sm TGR inh | Shiga inhibitor | Cycloheximide cs | FMDV inh
C/C(=N\NC(=O)c1ccc(C)cc1C)c1ccc(-n2ccnc2)cc1 | -4% | 35 | 27* | 3%
Cc1ccccc1C1CC(=O)Nc2ccc3ccccc3c21 (stereo not given) | 5% | / | / | -20%
Cn1cc(/C=N/Nc2ccccc2)c2ccccc21 | -2% | 29 | 4 | 52%
Cc1ccc(NS(=O)(=O)c2ccc(Br)s2)nc1 | 16µM* | 42 | 8 | 36%
COc1ccc(Nc2nc(NCc3ccco3)nc(N/N=C/c3ccccc3)n2)cc1 | -2% | 10 | 12 | -19%
Cc1ccc(-c2nnc(-c3cccnc3)o2)cc1 | -22% | 81* | 36* | 21%
Cc1ccc(C(C)CCN2CCOc3ccc(CN4CCOCC4)cc3C2)o1 (stereo not given) | / | / | / | -8%
CC(=O)c1ccc(-c2ccc(C(=O)N3CCCc4ccccc43)o2)cc1 | ? | 142 | 27* | -15%
Cc1cc(NC(=O)c2ccc(F)cc2)no1 | -6% | 91* | 33* | 65%
O=C(CCc1nnc(CCCc2ccccc2)o1)NC(C1CC1)C1CC1 | 0%[57.1 µM] | 55* | 33* | 8%
